The values below come from PubChem BioAssay.

Values joined by “and” are separate entries in the source; they are usually repeats but may differ in a detail not shown here. Equal values may be shown once. Active and inactive are the calls of the source. Unless noted, how the calls were made is not given here.

A short description of test [1]: compounds binding Alexa647 anti-His antibody – biochemical, small-molecule microarray, 635 nm fluorescence, artefact control for SMM control protein annotation, primary screen (AID 1128).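 Further: score merges feature fluorescence with signal-to-noise for each printed compound spot.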 Particulars: higher = more signal.
Test [2] has as its system Human papillomavirus type 1a E7 protein (residues 1-88). The test can be described thus: HPV1a E7 small-molecule binders, primary screen, biochemical, small-molecule microarray, residues 1-88, 635 nm (AID 1129). The note with it: small-molecule microarray binding, fluorescence 635 nm; higher = more signal.
In test [3] the target is Focal adhesion kinase 1 (Homo sapiens) (UniProt Q05397). Put plainly: PTK2 protein binding on printed compound slides – biochemical, small-molecule microarray, 635/667 nm fluorescence, BSA, DTT, primary screen (AID 1130).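 Further: composite of spot emission at 667 nm and signal to noise over triplicate slides.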 Particulars: 635 nm fluorescence, higher = more signal.
Focal adhesion kinase 1 (Homo sapiens), sequence (Q05397 whole entry, looked up): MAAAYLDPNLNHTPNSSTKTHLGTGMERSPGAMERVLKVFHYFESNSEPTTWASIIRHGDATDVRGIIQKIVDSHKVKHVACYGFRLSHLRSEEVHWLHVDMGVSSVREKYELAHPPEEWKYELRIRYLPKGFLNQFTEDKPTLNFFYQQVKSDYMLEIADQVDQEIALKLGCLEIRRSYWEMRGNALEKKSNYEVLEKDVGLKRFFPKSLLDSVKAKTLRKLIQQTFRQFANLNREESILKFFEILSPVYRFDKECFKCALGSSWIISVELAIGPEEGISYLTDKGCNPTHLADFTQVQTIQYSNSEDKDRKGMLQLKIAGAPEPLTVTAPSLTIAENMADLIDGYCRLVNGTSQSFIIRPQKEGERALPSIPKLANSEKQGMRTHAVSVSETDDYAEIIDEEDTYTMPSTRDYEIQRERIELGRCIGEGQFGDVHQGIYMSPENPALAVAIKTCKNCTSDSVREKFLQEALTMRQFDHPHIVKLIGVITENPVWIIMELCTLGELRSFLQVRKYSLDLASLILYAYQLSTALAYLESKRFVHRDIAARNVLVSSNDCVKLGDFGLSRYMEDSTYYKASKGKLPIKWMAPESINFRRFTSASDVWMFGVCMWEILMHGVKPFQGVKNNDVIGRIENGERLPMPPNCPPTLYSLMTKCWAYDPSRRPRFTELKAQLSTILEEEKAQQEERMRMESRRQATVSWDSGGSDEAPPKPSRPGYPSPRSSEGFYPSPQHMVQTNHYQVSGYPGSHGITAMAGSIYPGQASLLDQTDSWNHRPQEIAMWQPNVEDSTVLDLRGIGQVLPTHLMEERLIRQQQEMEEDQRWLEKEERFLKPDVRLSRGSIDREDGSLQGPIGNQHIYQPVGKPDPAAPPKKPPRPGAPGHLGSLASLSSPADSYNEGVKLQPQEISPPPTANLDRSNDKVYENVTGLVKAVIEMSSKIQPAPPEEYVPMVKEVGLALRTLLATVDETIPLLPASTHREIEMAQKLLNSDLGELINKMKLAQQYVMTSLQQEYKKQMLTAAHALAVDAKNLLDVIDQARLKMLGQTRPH
In test [4] the test system is Fibrinogen (Alexa647-labelled). The test can be described thus: Alexa647-fibrinogen binding to printed small molecules – biochemical, small-molecule microarray, 635/667 nm fluorescence, artefact control for SMM control-protein annotation, profiling panel (AID 1131).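 Further: z-score merges 667 nm fluorescence with per-spot signal-to-noise over triplicate slides.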 Particulars: fibrinogen-A647 binding fluorescence, higher = more signal.
Test [5] deals with Follistatin (Homo sapiens) (UniProt P19883). Put plainly: FST protein binding to printed compounds – biochemical, small-molecule microarray, 635/667 nm fluorescence, primary screen (AID 1132). Particulars: 635 nm fluorescence, higher = more signal.
Follistatin (Homo sapiens), sequence (P19883 whole entry, looked up): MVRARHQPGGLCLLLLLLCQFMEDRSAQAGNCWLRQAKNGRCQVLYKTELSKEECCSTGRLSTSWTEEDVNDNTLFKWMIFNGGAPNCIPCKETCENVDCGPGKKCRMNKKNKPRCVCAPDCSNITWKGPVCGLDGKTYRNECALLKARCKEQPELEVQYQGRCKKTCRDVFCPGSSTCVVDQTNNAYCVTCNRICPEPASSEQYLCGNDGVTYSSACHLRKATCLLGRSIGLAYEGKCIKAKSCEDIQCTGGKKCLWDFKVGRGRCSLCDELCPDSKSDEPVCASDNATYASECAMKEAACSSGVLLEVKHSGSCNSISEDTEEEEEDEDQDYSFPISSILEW
In test [6] the target is Fibroblast growth factor 2 (Homo sapiens) (UniProt P09038). Put plainly: basic fibroblast growth factor binding to printed compounds – biochemical, small-molecule microarray, 635/667 nm fluorescence, primary screen (AID 1133). Particulars: FGF2, fluorescence 635/667, higher = more signal.
Fibroblast growth factor 2 (Homo sapiens), sequence (P09038 whole entry, looked up): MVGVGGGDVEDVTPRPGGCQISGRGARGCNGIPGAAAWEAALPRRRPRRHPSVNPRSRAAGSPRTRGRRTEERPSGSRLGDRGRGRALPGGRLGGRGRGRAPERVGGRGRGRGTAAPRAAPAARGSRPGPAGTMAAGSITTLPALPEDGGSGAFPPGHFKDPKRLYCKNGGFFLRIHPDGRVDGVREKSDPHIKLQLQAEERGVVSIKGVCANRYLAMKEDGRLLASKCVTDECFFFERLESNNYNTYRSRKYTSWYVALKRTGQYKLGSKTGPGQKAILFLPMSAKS
The nature of test [7]: JC-1 mitochondrial potential readout, lung cancer cells – cell-based, A549, JC-1 fluorescence, basal, 24 h, 100 nL, profiling panel (AID 1138).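 Further: A549 lung adenocarcinoma cells under basal conditions with no added stimulus; test concentration not given here.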 Particulars: higher = more signal.
A further test concerns Lefty1. The test can be described thus: Lefty1 protein binding to printed compounds – biochemical, small-molecule microarray, 635/667 nm fluorescence, primary screen (AID 1139). Particulars: fluorescence 635/667, higher = more signal.
In test [8] the test system is wheat germ agglutinin (Triticum aestivum), Alexa647-labelled. The test can be described thus: Alexa647-WGA lectin binding to printed small molecules – biochemical, small-molecule microarray, 635/667 nm fluorescence, artefact control for SMM control-protein annotation, profiling panel (AID 1140).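 Further: score merges 667 nm feature emission with signal to noise over triplicate slides.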 The note with it: WGA-A647 binding, 635 nm fluorescence, higher = more signal.

Test [9] deals with Luciferin 4-monooxygenase (Photinus pyralis) (UniProt P08659). Put plainly: inhibition of purified Photinus pyralis luciferase – biochemical, luminescence, purified enzyme, 2006 set, primary screen (AID 1141).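 Further: cell-free assay with purified firefly luciferase at 100 ng per well in PBS; test concentration not given here.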 The note with it: purified firefly luciferase, SteadyGlo luminescence, 30 min; higher = more signal, called active from +8 up or from −8 down.
Luciferin 4-monooxygenase (Photinus pyralis), sequence (P08659 whole entry, looked up): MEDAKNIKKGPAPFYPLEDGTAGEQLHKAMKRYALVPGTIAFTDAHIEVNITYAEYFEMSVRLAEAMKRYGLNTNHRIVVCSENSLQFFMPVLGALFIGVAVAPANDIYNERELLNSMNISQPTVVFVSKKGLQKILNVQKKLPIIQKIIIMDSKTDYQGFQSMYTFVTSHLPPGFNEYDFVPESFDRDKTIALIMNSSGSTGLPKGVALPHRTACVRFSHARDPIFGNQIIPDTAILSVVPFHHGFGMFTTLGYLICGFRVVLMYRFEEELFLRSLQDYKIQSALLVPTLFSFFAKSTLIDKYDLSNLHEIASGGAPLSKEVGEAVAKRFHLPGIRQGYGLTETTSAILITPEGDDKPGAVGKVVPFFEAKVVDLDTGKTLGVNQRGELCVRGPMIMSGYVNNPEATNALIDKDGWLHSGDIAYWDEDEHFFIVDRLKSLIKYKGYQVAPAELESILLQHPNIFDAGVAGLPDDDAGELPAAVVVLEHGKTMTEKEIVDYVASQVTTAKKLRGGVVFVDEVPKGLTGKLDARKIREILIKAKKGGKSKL
Test [10] has as its system Wnt5a (protein binding on small-molecule microarray). Put plainly: small molecules binding Wnt5a protein – biophysical, small-molecule microarray, 635/667 nm fluorescence, primary screen (AID 1142).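 Further: fluorescence read at 667 nm with signal to noise per printed feature.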 Particulars: 635 nm fluorescence, higher = more signal.
A short description of test [11]: ATP-based viability of Huh7 replicon cells – cell-based, CellTiter-Glo luminescence, basal, 48 h, cytotoxicity control for HCV replication inhibitor project, primary screen (AID 1143).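 Further: Huh7 hepatoma cells carrying a hepatitis C replication reporter with no stimulus; test concentration not given here.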 Particulars: higher = more signal, called active from +8 up or from −8 down.
Test [12] can be described thus: Pseudomonas biofilm growth suppression – PAO1 strain, BacTiter-Glo luminescence, LB-PBS, primary screen (AID 1144). Particulars: P. aeruginosa PAO1 biofilm, 12 h, higher = more signal.
Test [13] can be described thus: basal CRE-LacZ reporter activity in PC12 – cell-based, unstimulated, primary screen (AID 1145). Particulars: no forskolin, luminescence, 4.5 h, higher = more signal, called active from +8 up or from −8 down.
Test [14] in a line: forskolin-driven CRE-LacZ activity in PC12 – cell-based, CRE-LacZ reporter, forskolin-stimulated, primary screen (AID 1146).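 Further: PC12 cells with 6xCRE LacZ reporter stimulated by forskolin 10 µM; beta-galactosidase reporter signal reflecting CREB driven transcription.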 Particulars: luminescence, 4.5 h, higher = more signal, called active from +8 up or from −8 down.
In test [15] the target is Streptavidin (Streptomyces avidinii) (UniProt P22629). Put plainly: compounds binding control protein streptavidin – biophysical, small-molecule microarray, 635/667 nm fluorescence, artefact control for SMM compound annotation, primary screen (AID 1147).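 Further: signal reflects streptavidin binding to arrayed compounds as a control protein.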 Particulars: higher = more signal.
Streptavidin (Streptomyces avidinii), sequence (P22629 whole entry, looked up): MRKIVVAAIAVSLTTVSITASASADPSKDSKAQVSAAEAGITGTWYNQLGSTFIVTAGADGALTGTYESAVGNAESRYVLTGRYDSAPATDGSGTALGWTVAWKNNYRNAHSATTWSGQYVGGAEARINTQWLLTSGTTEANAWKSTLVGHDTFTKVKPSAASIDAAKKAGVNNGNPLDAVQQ
Test [16] in a line: probe aInhba binding on compound microarray – biochemical, small-molecule microarray, 635/667 nm fluorescence, primary screen (AID 1148).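 Further: score merges 667nm spot fluorescence with signal-to-noise for antibody binding to printed compounds.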 The note with it: higher = more signal.
Test [17] deals with Torsin-1A (Homo sapiens) (UniProt O14656). Put plainly: TOR1A wild-type binding on microarray – cell lysate, small-molecule microarray, lysate, 635/667 nm, primary screen (AID 1149). Particulars: COS7 hTOR1A-WT lysate, 635 nm fluorescence, higher = more signal.
Torsin-1A (Homo sapiens), sequence (O14656 whole entry, looked up): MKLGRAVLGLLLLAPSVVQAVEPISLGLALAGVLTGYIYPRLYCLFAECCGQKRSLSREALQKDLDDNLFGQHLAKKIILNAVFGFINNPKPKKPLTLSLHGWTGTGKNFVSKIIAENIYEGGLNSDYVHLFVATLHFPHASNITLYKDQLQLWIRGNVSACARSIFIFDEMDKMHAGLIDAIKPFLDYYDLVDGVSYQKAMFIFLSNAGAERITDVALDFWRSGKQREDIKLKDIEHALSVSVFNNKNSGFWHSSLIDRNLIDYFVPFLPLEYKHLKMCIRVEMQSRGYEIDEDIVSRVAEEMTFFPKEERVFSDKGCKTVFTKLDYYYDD
For test [18] the target is unchanged. Put plainly: torsin A mutant lysate binding on microarrays – cell lysate, small-molecule microarray, COS7 lysate, 635/667 nm fluorescence, primary screen (AID 1150).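 Further: score pools 667 nm emission and signal to noise measuring lysate protein binding.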 The note with it: COS7 hTOR1A mutant lysate, 635 nm fluorescence, higher = more signal.
In test [19] the test system is Sonic hedgehog protein (Shh). The test can be described thus: Sonic hedgehog microarray binding compounds – biochemical, small-molecule microarray, 635/667 nm fluorescence, primary screen (AID 1151).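 Further: Shh protein binding to compounds spotted on small-molecule microarray slides; score combines spot fluorescence intensity with signal-to-noise across triplicate slides.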 Particulars: 635 nm fluorescence, higher = more signal.

For the compound `C=CCN(C(=O)C(c1cccs1)N(CCOCCO)C(=O)/C=C\C(=O)O)C(C)(C)C` (centres undefined), the composite z-score in [1] was -1.68 and -1.56; in test [2], -1.4 and -0.488; in test [3] it was -1.37 and -0.35; in test [4] it was -0.7 and -1.15; in test [5], -2.15 and -0.795; in test [6] it was -1.7 and -1.19. For the same compound, the composite z-score is -1.66 and -1.83 in the test with Lefty1; -1.04 and -0.022 in test [8]; -0.775 and -0.776 in test [10]; -1.89 and -1.22 in [15]; -0.251 and -0.176 in test [16]; -1.26 and -0.984 with Torsin-1A (Homo sapiens) [17]. The composite z-score was -1.79 and -2.02 in the test with Torsin-1A (Homo sapiens) [18]; -1.27 and -0.703 in [19]. Moreover, the z-score was 1.01 and 1.41 in test [7]; -1.5 (inactive) and -1.32 (inactive) in test [9]; -0.199 (inactive) and -0.0585 (inactive) in test [11]; -1.2 (inactive) and -0.384 (inactive) in test [12]; 1.42 (inactive) and 0.191 (inactive) in test [13]; 0.005 (inactive) and -0.599 (inactive) in test [14].
Turning to `C=CCN(C(=O)C(c1cccs1)N(C(=O)/C=C\C(=O)O)c1ccc(CCO)cc1)C(C)(C)C` (centres undefined), the composite z-score was 0.381 and 2.21 in test [1]; 0.07 and 0.0514 in [2]; 0.721 and -0.265 in [3]; -0.548 and -3.6 in [4]; -0.985 and -1.66 in test [5]; -1.22 and -1.05 in test [6]. The composite z-score is -1.76 and -2 with Lefty1; 0.559 and -0.287 in test [8]; -0.156 and -1.27 in test [10]; -0.298 and -0.966 in test [15]; -0.154 and -0.227 in test [16]; -0.603 and -2.33 with Torsin-1A (Homo sapiens) [17]. The composite z-score with Torsin-1A (Homo sapiens) [18] was 1.56 and -2.14; in test [19], -0.754 and -1.36. In addition, the z-score was 0.428 and 0.741 in test [7]; -0.928 (inactive) and -0.538 (inactive) in test [9]; -0.243 (inactive) and 0.38 (inactive) in test [11]; -0.638 (inactive) and 0.984 (inactive) in test [12]; -0.0859 (inactive) and 0.597 (inactive) in test [13]; 0.332 (inactive) and -0.439 (inactive) in test [14].
Turning to `CC(C)N1CC=CC23O[C@@H]4C=CCCOC(=O)C4[C@H]2C(=O)N(C(C)CO)[C@@H]3C1=O` (some centres undefined), the composite z-score is 0.412 and -0.876 in [1]; -0.149 and -1.45 in test [2]; -0.214 and -0.327 in [3]; -0.367 and -0.617 in test [4]; -1.72 and -1.22 in [5]; -1.55 and -0.107 in test [6]. The composite z-score with Lefty1 is -0.674 and -1.22; in test [8], -0.759 and -1.45; in test [10] it was 0.797 and -0.143; in test [15] it was -0.55 and 1.17; in [16], -0.128 and -0.176; in the test with Torsin-1A (Homo sapiens) [17], 0.0687 and -0.403. In addition, the composite z-score is -0.0439 and 0.0427 in the test with Torsin-1A (Homo sapiens) [18]; -0.0042 and -0.188 in [19]. Also, the z-score in test [7] is 0.615 and 0.4; in [9], -0.509 (inactive) and -0.916 (inactive); in test [11], -0.909 (inactive) and 0.0354 (inactive); in test [13], -0.631 (inactive) and -0.753 (inactive); in test [14], -0.0522 (inactive) and -0.428 (inactive).
Consider `CC(C)=NO[C@@H](C)c1cc(-c2c(C)cc(C)cc2C)no1`, for which the composite z-score in [1] is 1.01; in test [2], -0.705; in [3], 0.0218; in test [4] it was -0.268; in [5], 0.0215; in test [6] it was 0.0248. The composite z-score with Lefty1 was 0.0782; in test [8], -0.418; in test [10] it was -0.278; in test [15] it was 0.186; in test [16] it was -0.128; with Torsin-1A (Homo sapiens) [17], 0.0381. In addition, the composite z-score with Torsin-1A (Homo sapiens) [18] is -0.281; in test [19], -0.104. For the same compound, the z-score in test [7] was -0.114; in test [9] it was 0.389 (inactive); in test [11] it was -2.11 (inactive); in test [12], -1.37 (inactive); in [13], 1.49 (inactive); in test [14], -0.49 (inactive).
